Experimental data from publication PMC11006913.
Numbering of substitutions follows the chain as printed.

Assays:
Assay in all cases: PBM; 200 nM protein, PBS
Details in all cases: dsDNA, one strand shown
[1] = target: T1, SIX6 (Homo sapiens, UniProt O95475 114-200, L167M)
T1 sequence: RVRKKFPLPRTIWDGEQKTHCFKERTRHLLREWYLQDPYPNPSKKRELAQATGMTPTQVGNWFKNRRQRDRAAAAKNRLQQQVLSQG

[2] = target: T2, NKX2-4 (Homo sapiens, UniProt Q9H2Z4 175-261)
T2 sequence: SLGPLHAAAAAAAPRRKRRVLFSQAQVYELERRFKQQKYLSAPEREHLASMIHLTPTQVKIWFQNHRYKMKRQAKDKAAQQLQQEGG

[3] = target: T3, PAX4 (Homo sapiens, UniProt O43316 9-242)
T3 sequence: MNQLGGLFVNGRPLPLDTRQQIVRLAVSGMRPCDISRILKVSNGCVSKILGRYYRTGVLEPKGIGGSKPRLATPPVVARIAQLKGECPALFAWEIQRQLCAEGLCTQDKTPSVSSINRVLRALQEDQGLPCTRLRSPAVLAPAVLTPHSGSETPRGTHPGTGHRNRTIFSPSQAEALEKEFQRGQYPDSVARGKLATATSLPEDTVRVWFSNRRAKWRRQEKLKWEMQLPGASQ

[4] = target: T4, PAX4 (Homo sapiens, UniProt O43316 9-242, F177V)
T4 sequence: T3 sequence with F169V

[5] = target: T5, PAX4 (Homo sapiens, UniProt O43316 9-242, F177Y)
T5 sequence: T3 sequence with F169Y

[6] = target: T6, PAX4 (Homo sapiens, UniProt O43316 9-242, R227W)
T6 sequence: T3 sequence with R219W

[7] = target: T7, SIX6 (Homo sapiens, UniProt O95475 114-200, L143M)
T7 sequence: T1 sequence with L30M, M54L

[8] = target: T8, SIX6 (Homo sapiens, UniProt O95475 114-200, L143I)
T8 sequence: T1 sequence with L30I, M54L

[9] = target: HOXB6 (Homo sapiens, UniProt P17509 132-218, K202E)
[10] = target: HOXA2 (Homo sapiens, UniProt O43364 129-215, R185T)
[11] = target: HOXA2 (Homo sapiens, UniProt O43364 129-215, R185K)
[12] = target: HOXA2 (Homo sapiens, UniProt O43364 129-215, Y150S)
[13] = target: HOXA2 (Homo sapiens, UniProt O43364 129-215)
[14] = target: HOXB6 (Homo sapiens, UniProt P17509 132-218)
[15] = target: T9, NKX2-6 (Homo sapiens, UniProt A6NCS4 118-204, R150C)
T9 sequence: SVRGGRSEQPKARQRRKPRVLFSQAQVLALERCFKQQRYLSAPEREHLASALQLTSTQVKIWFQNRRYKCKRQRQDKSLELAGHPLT

[16] = target: T10, NKX2-4 (Homo sapiens, UniProt Q9H2Z4 175-261, R246Q)
T10 sequence: T2 sequence with R72Q

[17] = target: ALX1 (Homo sapiens, UniProt Q15699 118-204, L144V)
[18] = target: ALX1 (Homo sapiens, UniProt Q15699 118-204, L144R)
[19] = target: ALX1 (Homo sapiens, UniProt Q15699 118-204)
[20] = target: MSX2 (Homo sapiens, UniProt P35548 130-214)
[21] = target: MSX2 (Homo sapiens, UniProt P35548 130-214, F161Y)
[22] = target: ALX3 (Homo sapiens, UniProt O95076 139-225, N203Q)
[23] = target: ALX3 (Homo sapiens, UniProt O95076 139-225)
[24] = target: ALX3 (Homo sapiens, UniProt O95076 139-225, N203S)
[25] = target: T11, SIX6 (Homo sapiens, UniProt O95475 114-200, L167V)
T11 sequence: T1 sequence with M54V

[26] = target: NKX3-2 (Homo sapiens, UniProt P78367 192-278, P234S)
[27] = target: NKX3-2 (Homo sapiens, UniProt P78367 192-278)
Chain of NKX3-2 (Homo sapiens, UniProt P78367 192-278) (P78367 192-278): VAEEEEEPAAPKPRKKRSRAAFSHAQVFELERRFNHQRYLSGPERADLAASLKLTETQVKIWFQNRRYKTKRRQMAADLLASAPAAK

Chain of HOXB6 (Homo sapiens, UniProt P17509 132-218) (P17509 132-218): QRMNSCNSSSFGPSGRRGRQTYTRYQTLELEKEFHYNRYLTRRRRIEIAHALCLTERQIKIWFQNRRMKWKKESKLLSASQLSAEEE
Chain of HOXB6 (Homo sapiens, UniProt P17509 132-218, K202E) (P17509 132-218 K202E): as the sequence (P17509 132-218) above, with K71E counted along it
Chain of ALX1 (Homo sapiens, UniProt Q15699 118-204, L144V) (Q15699 118-204 L144V): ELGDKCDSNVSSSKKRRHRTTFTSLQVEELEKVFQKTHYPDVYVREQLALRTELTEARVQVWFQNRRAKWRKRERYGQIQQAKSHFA
Chain of HOXA2 (Homo sapiens, UniProt O43364 129-215, Y150S) (O43364 129-215 Y150S): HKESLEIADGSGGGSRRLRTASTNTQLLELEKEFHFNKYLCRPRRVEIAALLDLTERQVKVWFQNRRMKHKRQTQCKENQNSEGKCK
Chain of HOXA2 (Homo sapiens, UniProt O43364 129-215) (O43364 129-215): as the sequence (O43364 129-215 Y150S) above, with S22Y counted along it
Chain of HOXA2 (Homo sapiens, UniProt O43364 129-215, R185T) (O43364 129-215 R185T): as the sequence (O43364 129-215 Y150S) above, with S22Y, R57T counted along it
Chain of HOXA2 (Homo sapiens, UniProt O43364 129-215, R185K) (O43364 129-215 R185K): as the sequence (O43364 129-215 Y150S) above, with S22Y, R57K counted along it
Chain of ALX1 (Homo sapiens, UniProt Q15699 118-204) (Q15699 118-204): as the sequence (Q15699 118-204 L144V) above, with V27L counted along it
Chain of ALX1 (Homo sapiens, UniProt Q15699 118-204, L144R) (Q15699 118-204 L144R): as the sequence (Q15699 118-204 L144V) above, with V27R counted along it
Chain of ALX3 (Homo sapiens, UniProt O95076 139-225, N203S) (O95076 139-225 N203S): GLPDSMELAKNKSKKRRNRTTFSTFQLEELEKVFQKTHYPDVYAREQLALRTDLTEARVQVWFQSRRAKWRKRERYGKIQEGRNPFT
Chain of ALX3 (Homo sapiens, UniProt O95076 139-225, N203Q) (O95076 139-225 N203Q): as the sequence (O95076 139-225 N203S) above, with S65Q counted along it
Chain of MSX2 (Homo sapiens, UniProt P35548 130-214) (P35548 130-214): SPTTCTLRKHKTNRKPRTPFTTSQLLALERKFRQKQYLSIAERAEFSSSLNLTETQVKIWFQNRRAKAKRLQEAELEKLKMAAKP
Chain of ALX3 (Homo sapiens, UniProt O95076 139-225) (O95076 139-225): as the sequence (O95076 139-225 N203S) above, with S65N counted along it
Chain of NKX3-2 (Homo sapiens, UniProt P78367 192-278, P234S) (P78367 192-278 P234S): as the sequence (P78367 192-278) above, with P43S counted along it
Chain of MSX2 (Homo sapiens, UniProt P35548 130-214, F161Y) (P35548 130-214 F161Y): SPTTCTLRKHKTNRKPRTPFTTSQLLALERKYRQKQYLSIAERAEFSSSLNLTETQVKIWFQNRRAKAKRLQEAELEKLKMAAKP

Q: With CGGATATA as the sequence, how does the binding signal [1] read?
A: The binding signal was 10.8 upbm affinity estimate (log intensity, higher = more binding, comparable within an allelic series).

Q: With AGGTATAT as the sequence, how does the binding signal [1] read?
A: Its binding signal is 10.8 upbm affinity estimate (log intensity, higher = more binding, comparable within an allelic series).

Q: TATATCCA was tested. Which binding signal [1] did it give?
A: Its binding signal is 10.7 upbm affinity estimate (log intensity, higher = more binding, comparable within an allelic series).

Q: For AGGGGTCA, which binding signal [2] is on record?
A: Its binding signal is 11.2 upbm affinity estimate (log intensity, higher = more binding, comparable within an allelic series).

Q: Which binding signal [1] does the source give for GGGATATA here?
A: The binding signal was 10.8 upbm affinity estimate (log intensity, higher = more binding, comparable within an allelic series).

Q: How did the binding signal [1] turn out when GGTATCGA was run?
A: Its binding signal is 10.4 upbm affinity estimate (log intensity, higher = more binding, comparable within an allelic series).

Q: For CCGTATCG, which binding signal [1] is on record?
A: The binding signal was 9.97 upbm affinity estimate (log intensity, higher = more binding, comparable within an allelic series).

Q: What does the source list for CCACGTTA?
A: binding signal [3]: 10.7 upbm affinity estimate (log intensity, higher = more binding, comparable within an allelic series); binding signal [4]: 10.1 upbm affinity estimate (log intensity, higher = more binding, comparable within an allelic series); binding signal [5]: 10.1 upbm affinity estimate (log intensity, higher = more binding, comparable within an allelic series); binding signal [6]: 10.2 upbm affinity estimate (log intensity, higher = more binding, comparable within an allelic series)

Q: ACCGATAC was tested. Which binding signal [1] did it give?
A: The binding signal was 10.2 upbm affinity estimate (log intensity, higher = more binding, comparable within an allelic series).

Q: With GGGGGATA as the sequence, how does the binding signal [1] read?
A: The binding signal was 10.8 upbm affinity estimate (log intensity, higher = more binding, comparable within an allelic series).

Q: Which results are given for ACTGATGC?
A: binding signal [3]: 10.6 upbm affinity estimate (log intensity, higher = more binding, comparable within an allelic series); binding signal [4]: 9.94 upbm affinity estimate (log intensity, higher = more binding, comparable within an allelic series); binding signal [5]: 10 upbm affinity estimate (log intensity, higher = more binding, comparable within an allelic series); binding signal [6]: 10 upbm affinity estimate (log intensity, higher = more binding, comparable within an allelic series)

Q: With GGGGTATA as the sequence, how does the binding signal [1] read?
A: Its binding signal is 10.7 upbm affinity estimate (log intensity, higher = more binding, comparable within an allelic series).

Q: For ATATACCA, which binding signal [1] is on record?
A: Its binding signal is 10.7 upbm affinity estimate (log intensity, higher = more binding, comparable within an allelic series).

Q: CGTATCGC was tested. Which binding signal [1] did it give?
A: Its binding signal is 10 upbm affinity estimate (log intensity, higher = more binding, comparable within an allelic series).

Q: With TTAGTCAA as the sequence, how does the binding signal [3] read?
A: Its binding signal is 10.9 upbm affinity estimate (log intensity, higher = more binding, comparable within an allelic series).

Q: And the binding signal [4]?
A: Its binding signal is 10.1 upbm affinity estimate (log intensity, higher = more binding, comparable within an allelic series).

Q: What about the binding signal [5] of the same sequence?
A: Its binding signal is 10.2 upbm affinity estimate (log intensity, higher = more binding, comparable within an allelic series).

Q: What about the binding signal [6] of the same sequence?
A: Its binding signal is 10.2 upbm affinity estimate (log intensity, higher = more binding, comparable within an allelic series).

Q: Which binding signal [3] does the source give for AAAACCAT here?
A: Its binding signal is 10.5 upbm affinity estimate (log intensity, higher = more binding, comparable within an allelic series).

Q: And the binding signal [5]?
A: The binding signal was 9.98 upbm affinity estimate (log intensity, higher = more binding, comparable within an allelic series).

Q: What about the binding signal [6] of the same sequence?
A: The binding signal was 10.1 upbm affinity estimate (log intensity, higher = more binding, comparable within an allelic series).

Q: For AGATATCC, which binding signal [7] is on record?
A: The binding signal was 10.9 upbm affinity estimate (log intensity, higher = more binding, comparable within an allelic series).

Q: GATACATC was tested. Which binding signal [8] did it give?
A: Its binding signal is 10.4 upbm affinity estimate (log intensity, higher = more binding, comparable within an allelic series).

Q: Which binding signal [9] does the source give for CACCCGGG here?
A: Its binding signal is 9.01 upbm affinity estimate (log intensity, higher = more binding, comparable within an allelic series).

Q: And the binding signal [10]?
A: Its binding signal is 7.01 upbm affinity estimate (log intensity, higher = more binding, comparable within an allelic series).

Q: What about the binding signal [11] of the same sequence?
A: Its binding signal is 10.3 upbm affinity estimate (log intensity, higher = more binding, comparable within an allelic series).

Q: And the binding signal [12]?
A: Its binding signal is 10.5 upbm affinity estimate (log intensity, higher = more binding, comparable within an allelic series).

Q: What about the binding signal [13] of the same sequence?
A: The binding signal was 7.11 upbm affinity estimate (log intensity, higher = more binding, comparable within an allelic series).

Q: What about the binding signal [14] of the same sequence?
A: The binding signal was 8.87 upbm affinity estimate (log intensity, higher = more binding, comparable within an allelic series).

Q: Which binding signal [9] does the source give for ACGGGCCT here?
A: The binding signal was 8.87 upbm affinity estimate (log intensity, higher = more binding, comparable within an allelic series).

Q: What about the binding signal [15] of the same sequence?
A: Its binding signal is 9.14 upbm affinity estimate (log intensity, higher = more binding, comparable within an allelic series).

Q: And the binding signal [14]?
A: Its binding signal is 8.95 upbm affinity estimate (log intensity, higher = more binding, comparable within an allelic series).

Q: Which results are given for AGCCTTGC?
A: binding signal [9]: 9.12 upbm affinity estimate (log intensity, higher = more binding, comparable within an allelic series); binding signal [10]: 7.13 upbm affinity estimate (log intensity, higher = more binding, comparable within an allelic series); binding signal [11]: 10.3 upbm affinity estimate (log intensity, higher = more binding, comparable within an allelic series); binding signal [12]: 10.6 upbm affinity estimate (log intensity, higher = more binding, comparable within an allelic series); binding signal [13]: 7.12 upbm affinity estimate (log intensity, higher = more binding, comparable within an allelic series); binding signal [14]: 8.94 upbm affinity estimate (log intensity, higher = more binding, comparable within an allelic series)

Q: AGTGCAGA was tested. Which binding signal [2] did it give?
A: The binding signal was 11.4 upbm affinity estimate (log intensity, higher = more binding, comparable within an allelic series).

Q: What about the binding signal [16] of the same sequence?
A: The binding signal was 11.7 upbm affinity estimate (log intensity, higher = more binding, comparable within an allelic series).

Q: How did the binding signal [9] turn out when AGTCCCCC was run?
A: The binding signal was 8.9 upbm affinity estimate (log intensity, higher = more binding, comparable within an allelic series).

Q: And the binding signal [17]?
A: Its binding signal is 6.53 upbm affinity estimate (log intensity, higher = more binding, comparable within an allelic series).

Q: What about the binding signal [18] of the same sequence?
A: Its binding signal is 6.37 upbm affinity estimate (log intensity, higher = more binding, comparable within an allelic series).

Q: And the binding signal [19]?
A: Its binding signal is 6.41 upbm affinity estimate (log intensity, higher = more binding, comparable within an allelic series).

Q: And the binding signal [14]?
A: The binding signal was 8.97 upbm affinity estimate (log intensity, higher = more binding, comparable within an allelic series).

Q: With ATAAAAGC as the sequence, how does the binding signal [9] read?
A: Its binding signal is 9.53 upbm affinity estimate (log intensity, higher = more binding, comparable within an allelic series).

Q: What about the binding signal [20] of the same sequence?
A: Its binding signal is 10.9 upbm affinity estimate (log intensity, higher = more binding, comparable within an allelic series).

Q: What about the binding signal [21] of the same sequence?
A: Its binding signal is 10.8 upbm affinity estimate (log intensity, higher = more binding, comparable within an allelic series).

Q: And the binding signal [14]?
A: Its binding signal is 10.3 upbm affinity estimate (log intensity, higher = more binding, comparable within an allelic series).

Q: Which results are given for ACTATTGA?
A: binding signal [9]: 9.51 upbm affinity estimate (log intensity, higher = more binding, comparable within an allelic series); binding signal [22]: 8.21 upbm affinity estimate (log intensity, higher = more binding, comparable within an allelic series); binding signal [23]: 9.1 upbm affinity estimate (log intensity, higher = more binding, comparable within an allelic series); binding signal [24]: 8.3 upbm affinity estimate (log intensity, higher = more binding, comparable within an allelic series); binding signal [14]: 10.1 upbm affinity estimate (log intensity, higher = more binding, comparable within an allelic series)

Q: AGTGCGTG was tested. Which binding signal [2] did it give?
A: Its binding signal is 11.3 upbm affinity estimate (log intensity, higher = more binding, comparable within an allelic series).

Q: How did the binding signal [8] turn out when ATCATGAT was run?
A: The binding signal was 10.4 upbm affinity estimate (log intensity, higher = more binding, comparable within an allelic series).

Q: Which binding signal [2] does the source give for ACTACTAG here?
A: The binding signal was 11.1 upbm affinity estimate (log intensity, higher = more binding, comparable within an allelic series).

Q: ATATCTAC was tested. Which binding signal [7] did it give?
A: The binding signal was 11 upbm affinity estimate (log intensity, higher = more binding, comparable within an allelic series).

Q: For ATAATACC, which binding signal [8] is on record?
A: The binding signal was 10.4 upbm affinity estimate (log intensity, higher = more binding, comparable within an allelic series).

Q: How did the binding signal [9] turn out when TCCTAGGA was run?
A: Its binding signal is 9.13 upbm affinity estimate (log intensity, higher = more binding, comparable within an allelic series).

Q: And the binding signal [14]?
A: The binding signal was 9.16 upbm affinity estimate (log intensity, higher = more binding, comparable within an allelic series).

Q: Which binding signal [7] does the source give for CGGATATC here?
A: The binding signal was 10.9 upbm affinity estimate (log intensity, higher = more binding, comparable within an allelic series).

Q: What about the binding signal [25] of the same sequence?
A: Its binding signal is 10.8 upbm affinity estimate (log intensity, higher = more binding, comparable within an allelic series).

Q: Which results are given for AGGCGCTC?
A: binding signal [9]: 9.06 upbm affinity estimate (log intensity, higher = more binding, comparable within an allelic series); binding signal [17]: 6.32 upbm affinity estimate (log intensity, higher = more binding, comparable within an allelic series); binding signal [18]: 6.29 upbm affinity estimate (log intensity, higher = more binding, comparable within an allelic series); binding signal [26]: 10.5 upbm affinity estimate (log intensity, higher = more binding, comparable within an allelic series); binding signal [19]: 6.17 upbm affinity estimate (log intensity, higher = more binding, comparable within an allelic series); binding signal [14]: 8.87 upbm affinity estimate (log intensity, higher = more binding, comparable within an allelic series); binding signal [27]: 10.6 upbm affinity estimate (log intensity, higher = more binding, comparable within an allelic series)
